This is an account of results in PubChem BioAssay (EPA / NIEHS).

Molecules are shown by their SMILES. Values joined by “and” are separate entries in the source; they are usually repeats but may differ in a detail not shown here. Identical values can stand only once. Inconclusive results are not listed. Some structures have more than one record in an assay (separate samples or runs), and their calls can disagree. Active and inactive are the calls of the source. Rule for the calls, unless noted: active = hit-call score of the fitted dose curve at least 0.9, where 1 is the maximum; inconclusive = response in the unintended direction; inactive = score below 0.9.

Read-out in experiment [1]: Transforming Growth Factor (TGFB1), TGFB1 (gene 7040)
Nature of the experiment: LTEA_HepaRG_TGFB1: Life Technologies and Expression Analysis (LTEA) Assay for Transforming Growth Factor (TGFB1) Transporter using HepaRG (AID 2283533; active = hit-call score of the fitted dose curve at least 0.9, where 1 is the maximum; inactive = score below 0.9). The settings on record: mRNA level, 48 h; actives raise or lower the signal. The essentials:
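Differentiated human HepaRG cells in serum-free induction medium were exposed in duplicate for 48 h to eight concentrations (top 100 uM, half-log steps, 0.5% DMSO). TGFB1 mRNA was quantified by qRT-PCR, normalized to ACTB, GAPDH, POLR2A, and fitted bidirectionally against DMSO.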

Read-out in the next experiment: TIMP1, TIMP1 (gene 7076)
Nature of the experiment: LTEA_HepaRG_TIMP1: Life Technologies and Expression Analysis (LTEA) Assay for TIMP1 using HepaRG (AID 2283534; active = hit-call score of the fitted dose curve at least 0.9, where 1 is the maximum; inactive = score below 0.9). The settings on record: mRNA level, 48 h; actives raise or lower the signal. In short, it runs like this:
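Differentiated human HepaRG cells in serum-free induction medium were exposed 48 h to chemicals (8 half-log concentrations, top 100 uM, 0.5% DMSO). TIMP1 mRNA was quantified by TaqMan qRT-PCR, normalized to ACTB/GAPDH/POLR2A; bidirectional fit versus DMSO.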

Read-out in experiment [2]: Tumor necrosis factor receptor 1 (TNFRSF1A), TNFRSF1A (gene 7132)
Nature of the experiment: LTEA_HepaRG_TNFRSF1A: Life Technologies and Expression Analysis (LTEA) Assay for Tumor necrosis factor receptor 1 (TNFRSF1A) using HepaRG (AID 2283535; active = hit-call score of the fitted dose curve at least 0.9, where 1 is the maximum; inactive = score below 0.9). The settings on record: mRNA level, 48 h; actives raise or lower the signal. The essentials: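 Differentiated human HepaRG cells were exposed in duplicate for 48 h in serum-free induction medium to eight concentrations (top 100 uM, half-log steps, 0.5% DMSO). TNFRSF1A mRNA was quantified by qRT-PCR, normalized to ACTB, GAPDH and POLR2A, then fitted bidirectionally against DMSO.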

Read-out in experiment [3]: Thyroid Hormone Responsive (THRSP), THRSP (gene 7069)
Nature of the experiment: LTEA_HepaRG_THRSP: Life Technologies and Expression Analysis (LTEA) Assay for Thyroid Hormone Responsive (THRSP) using HepaRG (AID 2283536; active = hit-call score of the fitted dose curve at least 0.9, where 1 is the maximum; inactive = score below 0.9). The conditions noted are these: mRNA level, 48 h; actives raise or lower the signal. In short, it runs like this: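 THRSP transcript quantified by Fluidigm qRT-PCR against three housekeeping genes after 48 h chemical exposure of HepaRG cells in serum-free induction medium; eight-point half-log series, top 100 uM, 0.5% DMSO vehicle, duplicate wells.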

Read-out in experiment [4]: Cellular tumor antigen p53 (Homo sapiens) (UniProt P04637)
Nature of the experiment: LTEA_HepaRG_TP53: Life Technologies and Expression Analysis (LTEA) Assay for Tumor Protein P53 (TP53) using HepaRG (AID 2283537; active = hit-call score of the fitted dose curve at least 0.9, where 1 is the maximum; inactive = score below 0.9). The conditions noted are these: mRNA level, 48 h; actives raise or lower the signal. The essentials: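 Differentiated HepaRG cells in serum-free induction medium exposed 48 h in duplicate to 8 half-log concentrations, top 100 uM, 0.5% DMSO. TP53 mRNA by TaqMan qRT-PCR (Fluidigm), normalized to ACTB, GAPDH, POLR2A; fitted bidirectionally versus DMSO.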

Read-out in experiment [5]: UDP glucuronosyltransferase (UGT1A1), UGT1A1 (gene 54658)
Nature of the experiment: LTEA_HepaRG_UGT1A1: Life Technologies and Expression Analysis (LTEA) Assay for UDP glucuronosyltransferase (UGT1A1) using HepaRG (AID 2283538; active = hit-call score of the fitted dose curve at least 0.9, where 1 is the maximum; inactive = score below 0.9). The conditions noted are these: mRNA level, 48 h; actives raise or lower the signal. The essentials:
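UGT1A1 transcript level, measured by qRT-PCR with three housekeeping genes for normalization, after 48 h treatment of human HepaRG cells (0.5% DMSO, duplicates, up to 100 uM, half-log steps, 8 points). Curves fit both directions against DMSO baseline.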

Read-out in experiment [6]: X-box binding protein 1 (XBP1), XBP1 (gene 7494)
Nature of the experiment: LTEA_HepaRG_XBP1: Life Technologies and Expression Analysis (LTEA) Assay for X-box binding protein 1 (XBP1) using HepaRG (AID 2283540; active = hit-call score of the fitted dose curve at least 0.9, where 1 is the maximum; inactive = score below 0.9). The conditions noted are these: mRNA level, 48 h; actives raise or lower the signal. In short, it runs like this: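 Differentiated human HepaRG cells in serum-free induction medium were exposed in duplicate for 48 h to eight half-log concentrations up to 100 uM in 0.5% DMSO. XBP1 mRNA was quantified by qRT-PCR, normalised to ACTB, GAPDH and POLR2A, with bidirectional fitting against DMSO.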

Experiment [7] is described as follows: LTEA_HepaRG_LDH_cytotoxicity: Cytotoxicity Assessment in the Life Technologies and Expression Analysis (LTEA) Assay (AID 2283563).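 For AC50: LDH activity released into spent culture medium as a marker of cell death.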 In short, it runs like this:
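Differentiated human HepaRG cells, plated 48 h beforehand, were switched to serum-free induction medium and exposed for 48 h to eight half-log concentrations (top 100 uM) in 0.5% DMSO. LDH was measured in spent medium; activity was fitted relative to DMSO vehicle.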

Experiment [8] in a line: ATG_XTT_Cytotoxicity: Cytotoxicity Assessment in the Attagene TRANS-FACTORIAL HepG2 Assay (AID 2283584). The essentials:
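HepG2 human liver cells, transiently transfected with multiple GAL4-UAS reporter units, were dosed and read at 24 h by XTT as cell number. Loss of signal was fitted relative to DMSO negative control baseline.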

Experiment [9] can be described thus: TOX21_p53_BLA_p2_viability: Viability Assessment in the Tox21 HCT-116 p53 Agonism Beta-lactamase Assay, Phase 2 (AID 2283591).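 Note: compound exposure lasted 16 h at 37 °C; actives lower the ATP signal meaning cytotoxicity.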 The essentials: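 Cytotoxicity readout: CellTiter-Glo ATP luminescence, 30 min at room temperature, after the beta-lactamase read. Cells were HCT116 exposed 16 h at 37C to compounds pin-transferred at 217-fold dilution from DMSO stocks.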

For experiment [10], the target named is Cellular tumor antigen p53 (Homo sapiens) (UniProt P04637). Nature of the experiment: TOX21_p53_BLA_p2_ratio: Tox21 HCT-116 p53 Agonism Beta-lactamase Assay, Ratio, Phase 2 (AID 2283592). In short, it runs like this:
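Ratio endpoint: beta-lactamase cleavage of CCF4-AM, blue (460 nm) over green (530 nm). HCT116 reporter line; 16 h treatment, 37C; substrate 2 h RT.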

Experiment [11] can be described thus: TOX21_p53_BLA_p3_viability: Viability Assessment in the Tox21 HCT-116 p53 Agonism Beta-lactamase Assay, Phase 3 (AID 2283593).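 Note: cells exposed to compound for 16 h before reading.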 In short, it runs like this: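 Cellular ATP was quantified by CellTiter-Glo luminescence, read after 30 min at room temperature. Beforehand, HCT116 cells (4000/well) received compound 5 h post-seeding, 217-fold diluted from DMSO, then incubated 16 h at 37C.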

In experiment [12] the target is Cellular tumor antigen p53 (Homo sapiens) (UniProt P04637). Kind of experiment: TOX21_p53_BLA_p3_ratio: Tox21 HCT-116 p53 Agonism Beta-lactamase Assay, Ratio, Phase 3 (AID 2283596). The essentials:
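Cells were seeded at 4000/well, rested 5 h at 37C, then dosed with DMSO compound solutions (217-fold dilution) for 16 h. CCF4-AM substrate was loaded for 2 h at room temperature, and the 460/530 nm emission ratio was fitted for gain of signal versus DMSO.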

Experiment [13] is described as follows: TOX21_p53_BLA_p4_viability: Viability Assessment in the Tox21 HCT-116 p53 Agonism Beta-lactamase Assay, Phase 4 (AID 2283597).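 Note: hits lower the luminescence signal meaning cytotoxicity.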 The essentials: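 Cytotoxicity was inferred from loss of CellTiter-Glo luminescence. HCT116 cells had been dosed with compounds after 5 h plating, incubated 16 h at 37C and 5% CO2, and exposed to the CCF4-AM substrate for 2 h.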
The target in experiment [14] is Cellular tumor antigen p53 (Homo sapiens) (UniProt P04637). Nature of the experiment: TOX21_p53_BLA_p5_ratio: Tox21 HCT-116 p53 Agonism Beta-lactamase Assay, Ratio, Phase 5 (AID 2283599). The essentials: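 Beta-lactamase reporter ratio (blue 460 nm over green 530 nm, 405 nm excitation) after 2 h CCF4-AM loading, in HCT-116 cells exposed 16 h at 37 C to compounds pinned at 217-fold dilution. Increases relative to DMSO baseline scored.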

Experiment [15] is described as follows: TOX21_p53_BLA_p5_viability: Viability Assessment in the Tox21 HCT-116 p53 Agonism Beta-lactamase Assay, Phase 5 (AID 2283600). In short, it runs like this: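 Luciferase-coupled ATP quantitation of cells treated for 16 h (37C, 5% CO2) with test chemicals delivered in DMSO via a 217-fold dilution; 4000 cells/well; reagent incubated 30 min at room temperature before luminescence reading.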

In experiment [16] the target is Cellular tumor antigen p53 (Homo sapiens) (UniProt P04637). Nature of the experiment: TOX21_p53_BLA_p4_ratio: Tox21 HCT-116 p53 Agonism Beta-lactamase Assay, Ratio, Phase 4 (AID 2283601). The essentials:
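Signal is the blue/green (460nm/530nm) ratio of cleaved versus uncleaved CCF4-AM substrate, read after 2 h substrate loading. Cells were HCT116 carrying the p53-responsive beta-lactamase reporter, dosed 16 h at 37C, 5% CO2; CellTiter-Glo measured in parallel.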

Experiment [17] is described as follows: Tanguay_ZF_120hpf_MORT_legacy: (Legacy) Oregon State University Tanguay Lab 120 Hour Post-fertilization zebrafish Assay for Mortality (AID 2283633).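 For AC50: fitted as increase in binary mortality versus DMSO negative control.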 In short, it runs like this: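 Dechorionated Tropical 5D wild-type zebrafish embryos, one per well from 6 hpf, were statically exposed at 28C in the dark until 120 hpf (0.64% DMSO final). Mortality was scored as present/absent by brightfield microscopy, fitted positively versus DMSO.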

Experiment [18] can be described thus: Tanguay_ZF_120hpf_YSE_legacy: (Legacy) Oregon State University Tanguay Lab 120 Hour Post-fertilization zebrafish Assay for Yolk Sac Edema (AID 2283634).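 For AC50: actives raise the incidence of yolk sac edema above the DMSO baseline.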 The essentials:
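Tropical 5D wild-type embryos, dechorionated with pronase at 4 hpf, were exposed singly from 6 hpf to 120 hpf under static, sealed, dark conditions at 28C with 0.64% DMSO final. Yolk sac edema was scored present/absent by brightfield microscopy.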

Read-out in experiment [19]: UDP glucuronosyltransferase (UGT1A6), UGT1A6 (gene 54578)
Kind of experiment: LTEA_HepaRG_UGT1A6: Life Technologies and Expression Analysis (LTEA) Assay for UDP glucuronosyltransferase (UGT1A6) using HepaRG (AID 2283539; active = hit-call score of the fitted dose curve at least 0.9, where 1 is the maximum; inactive = score below 0.9). The conditions noted are these: mRNA level, 48 h; actives raise or lower the signal. The essentials: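 Human HepaRG cells were dosed for 48 h in serum-free induction medium with 0.5% DMSO vehicle, eight-point half-log series from 100 uM, in duplicate. UGT1A6 mRNA was measured by qRT-PCR, normalized to ACTB, GAPDH, POLR2A, and fitted bidirectionally against DMSO.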

Cellular tumor antigen p53 (Homo sapiens), sequence (P04637 whole entry, looked up): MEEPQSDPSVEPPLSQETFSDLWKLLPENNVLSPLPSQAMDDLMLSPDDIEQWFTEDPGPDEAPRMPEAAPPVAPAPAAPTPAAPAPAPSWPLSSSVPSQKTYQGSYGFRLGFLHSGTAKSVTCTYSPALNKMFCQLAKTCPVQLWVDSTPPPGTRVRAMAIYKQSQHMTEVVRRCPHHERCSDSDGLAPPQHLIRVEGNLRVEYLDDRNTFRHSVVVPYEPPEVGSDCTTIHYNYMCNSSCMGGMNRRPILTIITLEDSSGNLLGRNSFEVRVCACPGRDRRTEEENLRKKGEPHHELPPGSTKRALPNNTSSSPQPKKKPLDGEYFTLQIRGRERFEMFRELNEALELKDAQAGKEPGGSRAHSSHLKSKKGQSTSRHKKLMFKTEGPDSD

On to `Oc1ccc(Cl)cc1Cc1ccccc1`, for which the outcome in experiment [1] was “inactive”; with TIMP1, TIMP1 (gene 7076), “inactive”; in experiment [2] it was “inactive”; in experiment [4], “inactive”; in [5], “inactive”; in [6], “inactive”. Further, the compound was classed as inactive in [8], in experiment [10], in experiment [11], in experiment [12], in experiment [15] and in [16]. For the same compound, the result in experiment [18] was inactive. In addition, the AC50 in [3] was 78.1 µM (active) and 50.5 µM (active) and 87.7 µM (active); in [7], 91.5 µM (active) and 93.3 µM (active) and 94.7 µM (active); in experiment [9], 70.3 µM (active) and 66.7 µM (active); in experiment [10] it was 85 µM (active) and 57.2 µM (active); in [11] it was 72.8 µM (active); in experiment [13], 67.5 µM (active) and 23.3 µM (active) and 36.5 µM (active). Besides, the AC50 in experiment [14] is 79 µM (active) and 86.7 µM (active); in experiment [15], 73.6 µM (active) and 70.6 µM (active); in experiment [16], 86.5 µM (active) and 41.3 µM (active); in [17] it was 10.8 µM (active) and 6.48 µM (active) and 36 µM (active).
Turning to `CCC(C)(C)C(=O)OC1=C(c2ccc(Cl)cc2Cl)C(=O)OC12CCCCC2`, the outcome is “inactive” in experiment [1]; “inactive” with TIMP1, TIMP1 (gene 7076); “inactive” in experiment [2]; “inactive” in experiment [3]; “inactive” in experiment [4]; “inactive” in experiment [5]. Besides, the result in experiment [19], in experiment [6], in [7], in experiment [9], in experiment [10] and in experiment [13] was inactive. The result in experiment [16], in [17] and in experiment [18] was inactive. The results for the AC50 in experiment [11], in [12] and in experiment [14] were 74.9 µM (active), 2.5 µM (active) and 28.4 µM (active), respectively.
With `CC1(C)C(C=C(Cl)Cl)C1C(=O)OC(C#N)c1ccc(F)c(Oc2ccccc2)c1` (configuration not stated), the outcome is “inactive” in experiment [1]; “inactive” with TIMP1, TIMP1 (gene 7076); “inactive” in experiment [2]; “inactive” in [3]; “inactive” in [4]; “inactive” in experiment [6]. The call in [7], in experiment [8], in experiment [9], in experiment [10], in [11] and in experiment [13] was inactive. For the same compound, the result in experiment [14], in [15], in experiment [16], in experiment [17] and in experiment [18] was inactive. The AC50 in [5] was 10.2 µM (active).
Consider `CN1CSC(=S)N(C)C1`, for which the outcome in [1] is “inactive”; with TIMP1, TIMP1 (gene 7076), “inactive”; in [2] it was “inactive”; in experiment [3], “inactive”; in experiment [4], “inactive”; in experiment [5] it was “inactive”. The outcome in experiment [6], in experiment [7], in experiment [9], in experiment [10], in [11] and in experiment [12] was inactive. Also, the call in [13], in experiment [14], in experiment [15], in experiment [16] and in [17] was inactive. Besides, the AC50 in [18] is 26.6 µM (active).
